{
  "source": "PubChem BioAssay (Tox21)",
  "note": "Results filed as inconclusive are left out. Unmarked numbers belong to inactive results. Active and inactive are the calls of the source. Calls come from the whole dose curve; as a rule, active = well fitted curve in the direction sought with a large enough effect in the repeat runs; inconclusive = weak or mixed curves; inactive = no such curve, though single readings can be large; an effect the other way counts as inactive or inconclusive. % is set by controls: 0 for no effect and ±100 for the full control effect; potency is the fitted concentration of half-maximal effect.",
  "data": [
    {"assay": "qHTS assay to identify small molecule antagonists of the thyroid receptor (TR) signaling pathway - cell viability counter screen (AID 743064); note: nearly all actives have a fitted effect of over 50% in size", "conditions": "GH3.TRE-Luc viability, CellTiter-Fluor, 24 h; series mostly up to 70.3 µM; activity change, negative = cytotoxic: at the top concentration", "outline": "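Counter screen for cytotoxicity: compound plus T3 (1 nM final) on GH3.TRE-Luc cells, 23.5 h at 37 °C, then fluorescence viability readout with CellTiter-Fluor.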", "values": [
      {"smiles": "CCCCCCCCCCCCCCC1CO1", "note": "(stereo not given)", "activity change, negative = cytotoxic": "8.96%"},
      {"smiles": "O=C(C(=O)c1ccc(Br)cc1)c1ccc(Br)cc1", "activity change, negative = cytotoxic": "11.3% [at 32.5 µM]"},
      {"smiles": "C=C(C)C(=O)OCCN(C)C", "activity change, negative = cytotoxic": "9.06% [at 95 µM]"},
      {"smiles": "CC(=O)N(O)CCCCCNC(=O)CCC(=O)N(O)CCCCCNC(=O)CCC(=O)N(O)CCCCCN", "activity change, negative = cytotoxic": "9.56% [at 32.5 µM]"},
      {"smiles": "Nc1nc(N)c2nc(CNc3ccc(C(=O)N[C@@H](CCC(=O)O)C(=O)O)cc3)cnc2n1", "activity change, negative = cytotoxic": "21.1%"},
      {"smiles": "O=C(NN1CCCC1)NS(=O)(=O)c1ccc(Cl)cc1", "activity change, negative = cytotoxic": "17%"},
      {"smiles": "N[C@H]1C(O)O[C@H](CO)[C@H](O)[C@@H]1O", "note": "(stereo not given in full)", "activity change, negative = cytotoxic": "-0.86%"},
      {"smiles": "C=CC[N+]1([C@H]2C[C@H]3[C@@H]4CC[C@H]5C[C@H](OC(C)=O)[C@@H](N6CCCCC6)C[C@]5(C)[C@H]4CC[C@]3(C)[C@H]2OC(=O)CC)CCCCC1", "activity change, negative = cytotoxic": "8.54%"},
      {"smiles": "OCC1CC2CC1C1CCC(CO)C21", "note": "(stereo not given)", "activity change, negative = cytotoxic": "3.04%"},
      {"smiles": "Cn1c(=O)c2c(ncn2CC(O)CO)n(C)c1=O", "note": "(stereo not given)", "activity change, negative = cytotoxic": "8.34% [at 32.5 µM]"},
      {"smiles": "CCOC(=O)CC(=O)c1cc(F)c(Cl)nc1Cl", "activity change, negative = cytotoxic": "-7.35% [at 95 µM]"},
      {"smiles": "O=C(O)COC(=O)Cc1ccccc1Nc1c(Cl)cccc1Cl", "activity change, negative = cytotoxic": "-18.8% [at 32.5 µM]"},
      {"smiles": "CCCCCCCCCCCCCCCBr", "activity change, negative = cytotoxic": "-5.03%"},
      {"smiles": "N#CCc1cccc(C(F)(F)F)c1", "activity change, negative = cytotoxic": "8.25%"},
      {"smiles": "CCCCOC(O)CC", "note": "(stereo not given)", "activity change, negative = cytotoxic": "1.38%"},
      {"smiles": "C[C@H](CCC(=O)O)[C@H]1CC[C@H]2[C@@H]3[C@H](O)C[C@@H]4C[C@H](O)CC[C@]4(C)[C@H]3CC[C@]12C", "Potency": "inactive"},
      {"smiles": "CC[C@H](C)[C@H](N)C(=O)O", "activity change, negative = cytotoxic": "-5.62%"},
      {"smiles": "CCCCCCc1ccc(N)cc1", "activity change, negative = cytotoxic": "-28%"},
      {"smiles": "CC(C)NCC(O)COc1ccc(CC(N)=O)cc1", "note": "(stereo not given)", "activity change, negative = cytotoxic": "2.34%"},
      {"smiles": "COc1ccc([C@@H]2Sc3ccccc3N(CCN(C)C)C(=O)[C@@H]2OC(C)=O)cc1", "Potency": "23.7 µM (active)"},
      {"smiles": "COCCOCCOCCOCCOC", "activity change, negative = cytotoxic": "-0.0163%"},
      {"smiles": "C=C(C)C(=O)OC(C)C", "activity change, negative = cytotoxic": "6.16%"},
      {"smiles": "N#CCCNCCC#N", "activity change, negative = cytotoxic": "26.8% [at 95 µM]"},
      {"smiles": "NCCCOCCOCCOCCCN", "activity change, negative = cytotoxic": "2.05%"},
      {"smiles": "CC(=O)NCCCS(=O)(=O)O", "Potency": "inactive"},
      {"smiles": "Cc1ccc(C(N)=O)cc1N", "activity change, negative = cytotoxic": "17.6%"},
      {"smiles": "O=C(O)C1CCC(C(=O)O)CC1", "note": "(stereo not given)", "activity change, negative = cytotoxic": "28.6%"},
      {"smiles": "Cc1ccccc1N=Nc1ccc(N=Nc2c(O)ccc3ccccc23)c(C)c1", "activity change, negative = cytotoxic": "-6.49%"},
      {"smiles": "CCOC(=S)SSC(=S)OCC", "Potency": "inactive"},
      {"smiles": "ClC(Cl)(Cl)c1ccc(C(Cl)(Cl)Cl)cc1", "activity change, negative = cytotoxic": "-8.79%"},
      {"smiles": "CCCCCCCCCO", "activity change, negative = cytotoxic": "16.8%"},
      {"smiles": "CN(C)CCCOc1nn(Cc2ccccc2)c2ccccc12", "Potency": "8.04 µM (active)"},
      {"smiles": "CCOC(=O)CC(C)C", "activity change, negative = cytotoxic": "11.5%"},
      {"smiles": "FC(F)(F)C(F)(F)C(F)(F)C(F)(F)C(F)(F)C(F)(F)CCI", "activity change, negative = cytotoxic": "-4.87%"},
      {"smiles": "CC(C(=O)O)c1ccc(-c2ccccc2)c(F)c1", "note": "(stereo not given)", "Potency": "inactive"},
      {"smiles": "CCCc1ccccc1", "activity change, negative = cytotoxic": "11.8%"},
      {"smiles": "Cc1ncsc1CCO", "activity change, negative = cytotoxic": "-0.967%"},
      {"smiles": "N=C(N=C(N)N)N1CCOCC1", "activity change, negative = cytotoxic": "-0.36% [at 32.5 µM]"}
    ]},
    {"assay": "qHTS assay to identify small molecule antagonists of the thyroid receptor (TR) signaling pathway (AID 743065); note: nearly all actives have a fitted effect of over 55% in size", "conditions": "GH3.TRE-Luc, T3-stimulated luciferase inhibition, 23.5 h; series mostly up to 70.3 µM; activity, negative = inhibition: at the top concentration", "outline": "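GH3.TRE-Luc rat pituitary cells carrying two TR response elements driving luciferase were plated for 4 h, given compound plus 1 nM T3 (final), and incubated 23.5 h at 37 C. ONE-Glo luminescence measured reporter inhibition; CellTiter-Fluor fluorescence tracked cytotoxicity.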", "values": [
      {"smiles": "CCCCCCCCCCCCCCC1CO1", "note": "(stereo not given)", "activity, negative = inhibition": "6.4%"},
      {"smiles": "O=C(C(=O)c1ccc(Br)cc1)c1ccc(Br)cc1", "activity, negative = inhibition": "0.872% [at 32.5 µM]"},
      {"smiles": "C=C(C)C(=O)OCCN(C)C", "activity, negative = inhibition": "3.82% [at 95 µM]"},
      {"smiles": "CC(=O)N(O)CCCCCNC(=O)CCC(=O)N(O)CCCCCNC(=O)CCC(=O)N(O)CCCCCN", "activity, negative = inhibition": "3.93% [at 32.5 µM]"},
      {"smiles": "Nc1nc(N)c2nc(CNc3ccc(C(=O)N[C@@H](CCC(=O)O)C(=O)O)cc3)cnc2n1", "Potency": "0.0571 µM (active)"},
      {"smiles": "O=C(NN1CCCC1)NS(=O)(=O)c1ccc(Cl)cc1", "activity, negative = inhibition": "10.6%"},
      {"smiles": "N[C@H]1C(O)O[C@H](CO)[C@H](O)[C@@H]1O", "note": "(stereo not given in full)", "activity, negative = inhibition": "-1.35%"},
      {"smiles": "C=CC[N+]1([C@H]2C[C@H]3[C@@H]4CC[C@H]5C[C@H](OC(C)=O)[C@@H](N6CCCCC6)C[C@]5(C)[C@H]4CC[C@]3(C)[C@H]2OC(=O)CC)CCCCC1", "activity, negative = inhibition": "10.7%"},
      {"smiles": "OCC1CC2CC1C1CCC(CO)C21", "note": "(stereo not given)", "activity, negative = inhibition": "-12.2%"},
      {"smiles": "Cn1c(=O)c2c(ncn2CC(O)CO)n(C)c1=O", "note": "(stereo not given)", "activity, negative = inhibition": "2.11% [at 32.5 µM]"},
      {"smiles": "CCOC(=O)CC(=O)c1cc(F)c(Cl)nc1Cl", "activity, negative = inhibition": "-4.71% [at 95 µM]"},
      {"smiles": "O=C(O)COC(=O)Cc1ccccc1Nc1c(Cl)cccc1Cl", "activity, negative = inhibition": "-13.8% [at 32.5 µM]"},
      {"smiles": "CCCCCCCCCCCCCCCBr", "activity, negative = inhibition": "-5.45%"},
      {"smiles": "N#CCc1cccc(C(F)(F)F)c1", "activity, negative = inhibition": "4.41%"},
      {"smiles": "CCCCOC(O)CC", "note": "(stereo not given)", "activity, negative = inhibition": "2.78%"},
      {"smiles": "C[C@H](CCC(=O)O)[C@H]1CC[C@H]2[C@@H]3[C@H](O)C[C@@H]4C[C@H](O)CC[C@]4(C)[C@H]3CC[C@]12C", "Potency": "inactive"},
      {"smiles": "CC[C@H](C)[C@H](N)C(=O)O", "activity, negative = inhibition": "8.63%"},
      {"smiles": "CCCCCCc1ccc(N)cc1", "Potency": "30.6 µM (active)"},
      {"smiles": "CC(C)NCC(O)COc1ccc(CC(N)=O)cc1", "note": "(stereo not given)", "activity, negative = inhibition": "0.267%"},
      {"smiles": "COCCOCCOCCOCCOC", "activity, negative = inhibition": "-0.127%"},
      {"smiles": "C=C(C)C(=O)OC(C)C", "activity, negative = inhibition": "0.937%"},
      {"smiles": "N#CCCNCCC#N", "activity, negative = inhibition": "10.5% [at 95 µM]"},
      {"smiles": "NCCCOCCOCCOCCCN", "activity, negative = inhibition": "7.93%"},
      {"smiles": "CC(=O)NCCCS(=O)(=O)O", "Potency": "inactive"},
      {"smiles": "Cc1ccc(C(N)=O)cc1N", "activity, negative = inhibition": "15.5%"},
      {"smiles": "O=C(O)C1CCC(C(=O)O)CC1", "note": "(stereo not given)", "activity, negative = inhibition": "5.97%"},
      {"smiles": "Cc1ccccc1N=Nc1ccc(N=Nc2c(O)ccc3ccccc23)c(C)c1", "activity, negative = inhibition": "1.17%"},
      {"smiles": "CCOC(=S)SSC(=S)OCC", "Potency": "inactive"},
      {"smiles": "ClC(Cl)(Cl)c1ccc(C(Cl)(Cl)Cl)cc1", "activity, negative = inhibition": "-14.1%"},
      {"smiles": "CCCCCCCCCO", "activity, negative = inhibition": "0.0165%"},
      {"smiles": "CN(C)CCCOc1nn(Cc2ccccc2)c2ccccc12", "Potency": "9.02 µM (active)"},
      {"smiles": "CCOC(=O)CC(C)C", "activity, negative = inhibition": "1.6%"},
      {"smiles": "FC(F)(F)C(F)(F)C(F)(F)C(F)(F)C(F)(F)C(F)(F)CCI", "activity, negative = inhibition": "1.98%"},
      {"smiles": "CC(C(=O)O)c1ccc(-c2ccccc2)c(F)c1", "note": "(stereo not given)", "activity, negative = inhibition": "-0.0706% [at 32.5 µM]"},
      {"smiles": "CCCc1ccccc1", "activity, negative = inhibition": "0.0226%"},
      {"smiles": "Cc1ncsc1CCO", "activity, negative = inhibition": "-0.637%"},
      {"smiles": "N=C(N=C(N)N)N1CCOCC1", "activity, negative = inhibition": "0.0218% [at 32.5 µM]"}
    ]}
  ]
}
